Several values for one entry are separate records, joined by “and”; a condition that tells them apart may be missing. Equal entries are not always repeated. About 2,000 (36%) of roughly 5,500 compounds were called active. Not shown: some 18% with an inconclusive outcome. Rule as the data show it: active = normalized growth mostly below about 0.91 (no sharp cut-off); inconclusive = no clear call, values can overlap the other calls; inactive = mostly above about 0.92. Some of the results follow.
Experiment: chemical genetic growth profiling, strain panel (AID 1159580);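 also: tested at 20 µM; growth read once vehicle control cultures reached saturation at 30 °C; 1 = growth at the plate median or of vehicle wells; lower values mean less growth of the strain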
Settings: S. cerevisiae deletion strains, growth OD

Measured: normalized growth

COc1ccc(C[C@H](N)C(=O)N[C@@H]2[C@@H](CO)OC(n3cnc4c(N(C)C)ncnc43)[C@@H]2O)cc1 (stereo partly specified)
inactive: locus YAL013W, strain DEP1, active compounds read low 1.01 | locus YAL021C, strain ccr4, active compounds read low 0.977 | locus YAL026C, strain drs2, active compounds read low 0.996 | locus YAL030W, strain snc1, active compounds read low 0.996 | locus YBL061C, strain skt5, active compounds read low 0.996 | locus YBR009C, strain hhf1, active compounds read low 0.988 | locus YBR021W, strain FUR4, active compounds read low 1 | locus YBR023C, strain chs3, active compounds read low 0.986 | locus YBR171W, strain sec66, active compounds read low 0.976 | locus YBR229C, strain ROT2, active compounds read low 1.01 | locus YBR231C, strain swc5, active compounds read low 0.994 | locus YBR279W, strain paf1, active compounds read low 0.992 | locus YCL011C, strain gbp2, active compounds read low 1 | locus YCL016C, strain dcc1, active compounds read low 1.01 | locus YCL029C, strain bik1, active compounds read low 1.02 | locus YCL069W, strain vba3, active compounds read low 0.992 | locus YCR088W, strain abp1, active compounds read low 0.992 | locus YDL005C, strain med2, active compounds read low 0.995 | locus YDL035C, strain GPR1, active compounds read low 1 | locus YDL040C, strain nat1, active compounds read low 1.01 | locus YDL074C, strain BRE1, active compounds read low 0.988 | locus YDL101C, strain DUN1, active compounds read low 1.01 | locus YDL134C, strain PPH21, active compounds read low 1 | locus YDL185W, strain tfp1, active compounds read low 1.02 | locus YDL192W, strain arf1, active compounds read low 1.02 | locus YDR001C, strain nth1, active compounds read low 0.982 | locus YDR069C, strain doa4, active compounds read low 0.981 | locus YDR101C, strain arx1, active compounds read low 1.02 | locus YDR137W, strain rgp1, active compounds read low 1.01 | locus YDR150W, strain NUM1, active compounds read low 1 | locus YDR159W, strain sac3, active compounds read low 0.981 | locus YDR162C, strain NBP2, active compounds read low 1.02 | locus YDR195W, strain ref2 0.969 | locus YDR297W, strain sur2, active compounds read low 0.996 | locus YDR318W, strain mcm21, active compounds read low 1.02 | locus YDR334W, strain swr1, active compounds read low 0.977 | locus YDR335W, strain msn5, active compounds read low 0.985 | locus YDR388W, active compounds read low 1.02 | locus YDR392W, strain spt3, active compounds read low 1.01 | locus YDR502C, strain sam2, active compounds read low 1 | locus YEL003W, strain gim4, active compounds read low 0.999 | locus YEL037C, strain rad23, active compounds read low 1 | locus YEL061C, strain CIN8 (second series), active compounds read low 0.99 | locus YEL061C, strain CIN8, active compounds read low 1 | locus YER015W, strain faa2, active compounds read low 0.991 | locus YER016W, strain bim1, active compounds read low 1.01 | locus YER110C, active compounds read low 1.02 | locus YER111C, strain swi4, active compounds read low 0.977 | locus YER155C, strain BEM2 (second series), active compounds read low 1.03 | locus YER155C, strain BEM2, active compounds read low 1 | locus YER167W, strain BCK2, active compounds read low 1.02 | locus YFR010W, strain ubp6, active compounds read low 0.995 | locus YGL078C, strain dbp3, active compounds read low 1.02 | locus YGL086W, strain mad1, active compounds read low 1.02 | locus YGL167C, strain pmr1, active compounds read low 1.01 | locus YGL173C, strain kem1, active compounds read low 0.988 | locus YGL227W, strain vid30, active compounds read low 0.992 | locus YGL240W, strain doc1, active compounds read low 0.987 | locus YGL248W, strain PDE1, active compounds read low 1.01 | locus YGL253W, strain hxk2, active compounds read low 0.981 | locus YGR078C, strain PAC10, active compounds read low 0.99 | locus YGR135W, strain pre9, active compounds read low 1 | locus YGR229C, strain SMI1, active compounds read low 0.996 | locus YGR252W, strain gcn5, active compounds read low 1.06 | locus YHR013C, strain ard1, active compounds read low 0.983 | locus YHR027C, strain rpn1, active compounds read low 0.991 | locus YHR030C, strain SLT2, active compounds read low 1.01 | locus YHR079C, strain IRE1 (second series), active compounds read low 1.02 | locus YHR079C, strain IRE1, active compounds read low 0.98 | locus YHR094C, strain hxt1, active compounds read low 1.02 | locus YHR129C, strain ARP1, active compounds read low 1.01 | locus YHR142W, strain chs7, active compounds read low 1 | locus YHR200W, strain rpn10, active compounds read low 1.03 | locus YIL066C, strain RNR3, active compounds read low 1.02 | locus YIL073C, strain SPO22, active compounds read low 1.06 | locus YIL125W, strain kgd1, active compounds read low 1.01 | locus YIR030C, strain dcg1, active compounds read low 1.02 | locus YJL092W, strain hpr5, active compounds read low 0.988 | locus YJL095W, strain BCK1 (second series), active compounds read low 1 | locus YJL095W, strain BCK1, active compounds read low 0.997 and 0.996 | locus YJL115W, strain asf1, active compounds read low 0.984 | locus YJL129C, strain trk1, active compounds read low 0.987 | locus YJL134W, strain LCB3, active compounds read low 1 | locus YJL154C, strain vps35, active compounds read low 0.996 | locus YJL164C, strain tpk1, active compounds read low 1.01 | locus YJL166W, strain qcr8, active compounds read low 0.979 | locus YJL168C, strain set2, active compounds read low 1.01 | locus YJL187C, strain SWE1 (second series), active compounds read low 1.01 | locus YJL187C, strain SWE1, active compounds read low 0.998 | locus YJR043C, strain POL32, active compounds read low 0.995 | locus YJR066W, strain TOR1, active compounds read low 0.937
